# From PubChem BioAssay AID623868 (Vanderbilt High Throughput Screening Facility, 2012)
# About 760 (36%) of roughly 2,100 compounds were called active. Only a sample is shown. A number with no mark means an inactive call.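 How the source made its calls: active means thallium-flux fluorescence traces judged by eye to show enhanced or reduced glutamate response, manual score 1 or -1, so both directions (some results past the limit were not filed as active); inactive means the rest, including fluorescent or raised-baseline compounds.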
# Experiment: non-GIRK thallium flux modulation in mGlu8 cells, confirmation, counter-screen for GIRK activator project, cell-based, HEK-293 rmGlu8, no GIRK (AID 623868);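 further: extra codes mark interference with 3 for fluorescent and 4 for baseline rise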
# Settings: thallium flux fluorescence, at 10 µM, actives lie on both sides, codes: 1 enhancer, -1 blocker, 0 none, thallium stimulus containing EC20 glutamate
row,SMILES,manual score
1,O=C(NC(=S)Nc1ccc(N2CCOCC2)cc1)c1cccc(Cl)c1,1 (active)
2,O=C(NC(=S)NCc1ccc(-c2nc3ccccc3s2)cc1)c1ccco1,1 (active)
3,CN(C)S(=O)(=O)c1ccc(C(=O)Nc2nnc(-c3ccc4c(c3)CCCC4)o2)cc1,0
4,Cc1ccc(N2CC(C(=O)N/N=C/c3sccc3C)CC2=O)cc1 (stereo not drawn),0
5,CCCn1c(=O)c2ccccc2n2c(SCc3nc4ccccc4s3)nnc12,-1 (active)
6,CCOC(=O)C1=C(C)N=C2SCCC(=O)N2C1c1sccc1C (stereo not drawn),-1 (active)
7,Cc1cccc(C(=O)N2CCC(Cc3ccccc3)CC2)c1[N+](=O)[O-],0
8,Cn1c(=O)c(NCCc2ccccc2)c2c3c(cccc31)C(=O)c1ccccc1-2,3
9,COc1cc(NC(=O)Cc2cccs2)cc(OC)c1,0
10,CC(C)N(Cc1nc(-c2ccccc2)no1)C(=O)CSc1ccccc1,0
11,CC(C)(C)c1ccc(SCC(N)=O)cc1,0
12,CCOC(=O)c1sc2ncnc(NCc3ccco3)c2c1C,1 (active)
13,COc1ccc(Cn2nnnc2C(c2ccc(F)cc2)N2CCN(C3CCCC3)CC2)cc1 (stereo not drawn),0
14,COC(=O)CSc1nnc(SCc2ccc(OC)cc2)s1,-0.5
15,c1cn(C23CC4CC(CC(C4)C2)C3)cn1,0.5
16,O=C(NC(=S)N1CCN(c2c(Cl)cccc2[N+](=O)[O-])CC1)c1cccs1,1 (active)
17,S=c1[nH]nc(-c2ccc(Br)o2)n1Cc1ccccc1,1 (active)
18,COC(=O)c1c(NC(=O)Cc2cccs2)sc(C(=O)NC2CCCCC2)c1C,0
19,COC(=O)c1ccccc1NC(=S)NC(NC(=O)c1ccccc1[N+](=O)[O-])C(Cl)(Cl)Cl (stereo not drawn),1 (active)
20,FC(F)(F)c1cnc(NNC(=S)Nc2ccccc2Cl)c(Cl)c1,1 (active)
21,CS(=O)(=O)N(CC(=O)NCc1ccco1)c1ccc(Cl)c(C(F)(F)F)c1,0
22,Fc1cccc(-n2c(-c3ccco3)nc3nc4ccccc4nc32)c1,0
23,CCOc1ccc(NC(=O)NC23CC4CC(CC(C4)C2)C3)cc1,0
24,CC(=O)c1c(C(C)=O)c(C)n(-c2nc(-c3cccs3)c(C)s2)c1C,0
25,Cc1ccn2c(NC3CCCCC3)c(C(C)C)nc2c1,0
26,CCNC(=S)N/N=C1\C(=O)c2cccc3cccc1c23,1 (active)
27,CCc1ccc(Nc2nc3ccccc3c(=O)s2)cc1,1 (active)
28,COc1ccc(-c2c3c(=O)n(C)c(=O)n(C)c3cn2-c2ccccc2)cc1,0
